Results published in PubChem BioAssay (NCATS).
Inconclusive results are not listed. Calls of active or inactive are those of the source. Calls follow the shape of the dose curve; as a rule, active = well fitted inhibition curve with a large enough effect; inconclusive = small, poorly fitted or top-dose-only effect; inactive = flat fitted curve, though single readings scatter.

What was measured:
[1] = tested on: ICS; assay: qHTS profiling for inhibitors of Plasmodium falciparum proliferation (AID 504749);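 also: 0% = DMSO vehicle and full inhibition = artemisinin control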; details: P. falciparum in erythrocytes, SYBR Green DNA, 72 h; series mostly up to 28.7 µM
Outline: (§1)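 Each compound contacts P. falciparum-infected red blood cells for 72 h at 37 C; lysis buffer (Tris, EDTA, saponin, Triton X, SYBR Green I) is added and fluorescence measured next morning; values normalized to controls.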

[2] = tested on: JCK; assay: as above; details: P. falciparum in erythrocytes, SYBR Green DNA, 72 h; series mostly up to 28.7 µM
Outline: as §1

[3] = tested on: N140; assay: as above; details: P. falciparum in erythrocytes, SYBR Green DNA, 72 h; series mostly up to 28.7 µM
Outline: as §1

[4] = tested on: P93_24; assay: as above; details: P. falciparum in erythrocytes, SYBR Green DNA, 72 h; series mostly up to 28.7 µM
Outline: as §1

[5] = tested on: P94_40; assay: as above; details: P. falciparum in erythrocytes, SYBR Green DNA, 72 h; series mostly up to 28.7 µM
Outline: as §1

[6] = tested on: PAD; assay: as above; details: P. falciparum in erythrocytes, SYBR Green DNA, 72 h; series mostly up to 28.7 µM
Outline: as §1

[7] = tested on: PC15; assay: as above; details: P. falciparum in erythrocytes, SYBR Green DNA, 72 h; series mostly up to 28.7 µM
Outline: as §1

[8] = tested on: PC26; assay: as above; details: P. falciparum in erythrocytes, SYBR Green DNA, 72 h; series mostly up to 28.7 µM
Outline: as §1

[9] = tested on: PC49; assay: as above; details: P. falciparum in erythrocytes, SYBR Green DNA, 72 h; series mostly up to 28.7 µM
Outline: as §1

[10] = tested on: SC27B; assay: as above; details: P. falciparum in erythrocytes, SYBR Green DNA, 72 h; series mostly up to 28.7 µM
Outline: as §1

[11] = tested on: TAB109; assay: as above; details: P. falciparum in erythrocytes, SYBR Green DNA, 72 h; series mostly up to 28.7 µM
Outline: as §1

[12] = tested on: TAB113; assay: as above; details: P. falciparum in erythrocytes, SYBR Green DNA, 72 h; series mostly up to 28.7 µM
Outline: as §1

[13] = tested on: TAB165; assay: as above; details: P. falciparum in erythrocytes, SYBR Green DNA, 72 h; series mostly up to 28.7 µM
Outline: as §1

[14] = tested on: W2; assay: as above; details: P. falciparum in erythrocytes, SYBR Green DNA, 72 h; series mostly up to 28.7 µM
Outline: as §1

[15] = tested on: KB-3-1; assay: Cytotoxic Profiling of Annotated Libraries Using Quantitative High-Throughput Screening (AID 1296008); details: Five cell lines viability, CellTiter-Glo ATP luminescence, 48-72 h; max response: hits give low values; also: % is scaled to controls: 0 for no effect and ±100 for the full control effect
Outline: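 Cells exposed to compounds for 48 or 72 hr at 37 degrees Celsius. Viability read as ATP-coupled luminescence with CellTiter-Glo after 10 min at room temperature.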
Also: nearly all actives have a fitted effect of over 60% in size.

CCCCCCCCCCCCCCCCCC(=O)OC[C@@H](O)[C@H]1OC[C@H](O)[C@H]1O
inactive: Potency [1] | Potency [2] | Potency [3] | Potency [4] | Potency [5] | Potency [6] | Potency [7] | Potency [8] | Potency [9] | Potency [10] | Potency [11] | Potency [12] | Potency [13] | Potency [14] | max response [15] -10%

NCC[C@H](O)C(=O)N[C@@H]1C[C@H](N)[C@@H](O[C@H]2O[C@H](CN)CC[C@H]2N)[C@H](O)[C@H]1O[C@H]1O[C@H](CO)[C@@H](O)[C@H](N)[C@H]1O
inactive: Potency [1] | Potency [2] | Potency [3] | Potency [4] | Potency [5] | Potency [6] | Potency [7] | Potency [8] | Potency [9] | Potency [10] | Potency [11] | Potency [12] | Potency [13] | Potency [14] | max response [15] 4.22%

CC(C)(Oc1ccc(C2CCCc3ccccc32)cc1)C(=O)O (stereo not given)
inactive: Potency [1] | Potency [2] | Potency [3] | Potency [4] | Potency [5] | Potency [6] | Potency [7] | Potency [8] | Potency [9] | Potency [10] | Potency [11] | Potency [12] | Potency [13] | Potency [14] | max response [15] -10.9%

O=C1CCC(=O)N1CO
inactive: Potency [1] | Potency [2] | Potency [3] | Potency [4] | Potency [5] | Potency [6] | Potency [7] | Potency [8] | Potency [9] | Potency [10] | Potency [11] | Potency [12] | Potency [13] | Potency [14] | max response [15] -1.35%

FC(F)(F)C(F)(F)C(F)(F)C(F)(F)C(F)(F)C(F)(F)F
inactive: Potency [1] | Potency [2] | Potency [3] | Potency [4] | Potency [5] | Potency [6] | Potency [7] | Potency [8] | Potency [9] | Potency [10] | Potency [11] | Potency [12] | Potency [13] | Potency [14] | max response [15] 6.4%

Nc1ncnc2c1ncn2[C@H]1CC[C@@H](CO)O1
inactive: Potency [1] | Potency [2] | Potency [3] | Potency [4] | Potency [5] | Potency [6] | Potency [7] | Potency [8] | Potency [9] | Potency [10] | Potency [11] | Potency [12] | Potency [13] | Potency [14] | max response [15] -2.72%

[O-][N+](=Nc1ccccc1)c1ccccc1
inactive: Potency [1] | Potency [2] | Potency [3] | Potency [4] | Potency [5] | Potency [6] | Potency [7] | Potency [8] | Potency [9] | Potency [10] | Potency [11] | Potency [12] | Potency [13] | Potency [14] | max response [15] -7.74%

COC1=C(OC)C(=O)C(C/C=C(\C)CC/C=C(\C)CC/C=C(\C)CC/C=C(\C)CC/C=C(\C)CC/C=C(\C)CC/C=C(\C)CC/C=C(\C)CC/C=C(\C)CCC=C(C)C)=C(C)C1=O
inactive: Potency [1] | Potency [2] | Potency [3] | Potency [4] | Potency [5] | Potency [6] | Potency [7] | Potency [8] | Potency [9] | Potency [10] | Potency [11] | Potency [12] | Potency [13] | Potency [14] | max response [15] -15.4%

CC(C)(CO)[C@@H](O)C(=O)NCCC(=O)NCCSSCCNC(=O)CCNC(=O)[C@H](O)C(C)(C)CO
inactive: Potency [1] | Potency [2] | Potency [3] | Potency [4] | Potency [5] | Potency [6] | Potency [7] | Potency [8] | Potency [9] | Potency [10] | Potency [11] | Potency [12] | Potency [13] | Potency [14] | max response [15] -0.241%

C=C(C)C1CC=C(C)CC1 (stereo not given)
inactive: Potency [1] | Potency [2] | Potency [3] | Potency [4] | Potency [5] | Potency [6] | Potency [7] | Potency [8] | Potency [9] | Potency [10] | Potency [11] | Potency [12] | Potency [13] | Potency [14] | max response [15] 7.51%

Nc1nccs1
inactive: Potency [1] | Potency [2] | Potency [3] | Potency [4] | Potency [5] | Potency [6] | Potency [7] | Potency [8] | Potency [9] | Potency [10] | Potency [11] | Potency [12] | Potency [13] | Potency [14] | max response [15] -12.3%

COc1ccc(/C=C/C(=O)O)cc1
inactive: Potency [1] | Potency [2] | Potency [3] | Potency [4] | Potency [5] | Potency [6] | Potency [7] | Potency [8] | Potency [9] | Potency [10] | Potency [11] | Potency [12] | Potency [13] | Potency [14] | max response [15] -11.7%

CN1C(=O)OC(C)(C)C1=O
inactive: Potency [1] | Potency [2] | Potency [3] | Potency [4] | Potency [5] | Potency [6] | Potency [7] | Potency [8] | Potency [9] | Potency [10] | Potency [11] | Potency [12] | Potency [13] | Potency [14] | max response [15] 3.96%

O=C1[O][Bi][O]c2ccccc21
inactive: Potency [1] | Potency [2] | Potency [3] | Potency [4] | Potency [5] | Potency [6] | Potency [7] | Potency [8] | Potency [9] | Potency [10] | Potency [11] | Potency [12] | Potency [13] | Potency [14] | max response [15] -7.6%
